Assay results published in the supplement of paper PMC10127200.
Structures can show the parent of a compound that is named as a salt.

Columns and labels:
Assay in all cases: Euclidean distance of Cell Painting phenotypic profile (signed KS, 77 features) to DMSO centroid (dimensionless distance); 5 or 10 uM (library dependent); higher = stronger phenotypic change vs DMSO (phenoactivity)
Details in all cases: 48 h
[1] = test system: 786-O
Summary of the method: (§1)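 Phenoactivity is computed as Euclidean distance to the median vehicle profile. The profiles, drawn from 77 Harmony features scored as signed Kolmogorov-Smirnov statistics versus same-plate vehicle wells, were corrected for plate position, correlation-weighted and replicate-averaged at the top dose. Stained cells were imaged confocally at 20X (9 fields/well) after 48 h with library compounds at 10 or 5 uM, 0.1% DMSO final, in five cancer lines and a healthy fibroblast line.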

[2] = test system: A549
Summary of the method: as §1

[3] = test system: FB
Summary of the method: as §1

[4] = test system: HEPG2
Summary of the method: as §1

[5] = test system: OVCAR4
Summary of the method: as §1

[6] = test system: DU145
Summary of the method: as §1

Compound | Euclidean distance [1] | Euclidean distance [2] | Euclidean distance [3] | Euclidean distance [4] | Euclidean distance [5] | Euclidean distance [6]
CN1c2ccccc2C(=O)N2CCc3c([nH]c4ccccc34)C21 (stereo in doubt) [Evodiamine] | 2.67 | 2.85 | 1.59 | 2.03 | 1.81 | –
COCCOC(=O)C1=C(C)NC(C)=C(C(=O)OC/C=C/c2ccccc2)C1c1cccc([N+](=O)[O-])c1 (stereo not given) [Cilnidipine] | 2.22 | 1.04 | 1.29 | 1.61 | 1.46 | –
CN1CC[C@H](c2c(O)cc(O)c3c(=O)cc(-c4ccccc4Cl)oc23)[C@H](O)C1 [Flavopiridol (Alvocidib)] | 3.09 | 3.07 | 3.22 | 2.66 | 3.72 | –
C[C@]12C=CC(=O)C=C1CC[C@H]1[C@@H]3C[C@@H](O)[C@](O)(C(=O)CO)[C@@]3(C)C[C@H](O)[C@@]12F [Triamcinolone] | 0.975 | 1.88 | 1.81 | 1.35 | 1.94 | –
CNC(=O)c1c(C)oc2cc(Oc3ncnc4cc(OC)c(OC)cc34)ccc12 [Fruquintinib] | 1.24 | 1.24 | 2.06 | 0.855 | 1.44 | –
Cc1cc(C)nc(NS(=O)(=O)c2ccc(N)cc2)n1 [Sulfamethazine] | 1.04 | 0.914 | 0.861 | 0.849 | 1.17 | –
COc1ccc2[nH]c([S@@+]([O-])Cc3ncc(C)c(OC)c3C)nc2c1 [Esomeprazole sodium] | 0.925 | 0.792 | 0.681 | 1.32 | 0.926 | –
C[C@@H]1C[C@H]2[C@@H]3CCC4=CC(=O)C=C[C@]4(C)[C@@]3(Cl)[C@@H](O)C[C@]2(C)[C@@]1(OC(=O)c1ccco1)C(=O)CCl [Mometasone furoate] | 2.05 | 1.97 | 1.79 | 0.88 | 2.18 | –
C(=C\c1ccccc1)/CN1CCN(C(c2ccccc2)c2ccccc2)CC1 [Cinnarizine] | 0.758 | 1.16 | 1.01 | 0.713 | 1.63 | –
NCCCC(N)(C(=O)O)C(F)F (stereo not given) [Eflornithine hydrochloride hydrate] | 1.45 | 1.26 | 1.21 | 0.792 | 1.43 | –
CCC(C)(Oc1ccc(C2(c3ccc(OC(C)(CC)C(=O)O)cc3)CCCCC2)cc1)C(=O)O (stereo not given) [Clinofibrate] | 1.38 | 0.971 | 0.938 | 0.433 | 1.33 | –
COC(=O)CCc1ccc(OCC(O)CNC(C)C)cc1 (stereo not given) [Esmolol HCl] | 0.978 | 0.415 | 0.525 | 0.386 | 1.12 | –
CN(C)C(=N)NC(=N)N [Metformin HCl] | 1.61 | 0.837 | 1.26 | 0.474 | 1.78 | –
COc1cc2ccc(=O)oc2cc1O [Scopoletin] | 1.25 | 0.713 | 0.934 | 0.82 | 1.3 | –
C=C(C)[C@@H]1CC=C(CO)CC1 [Perillyl alcohol] | 0.887 | 0.815 | 0.953 | 1.09 | 1.74 | –
CC(C)C[C@H](NC(=O)[C@@H](O)[C@H](N)Cc1ccccc1)C(=O)O [Bestatin] | 1.08 | 0.773 | 1.11 | 0.637 | 1.09 | –
CC1(C)[C@@H](O[C@H]2O[C@H](C(=O)O)[C@@H](O)[C@H](O)[C@H]2O[C@@H]2O[C@H](C(=O)O)[C@@H](O)[C@H](O)[C@H]2O)CC[C@]2(C)[C@H]3C(=O)C=C4[C@@H]5C[C@@](C)(C(=O)O)CC[C@]5(C)CC[C@@]4(C)[C@]3(C)CC[C@@H]12 [Glycyrrhizin (Glycyrrhizic Acid)] | 1.52 | 0.67 | 1.38 | 0.607 | 1.47 | –
C[C@@H]1C[C@H]2[C@@H]3CCC4=CC(=O)C=C[C@]4(C)[C@@]3(F)[C@@H](O)C[C@]2(C)[C@H]1C(=O)CO [Desoximetasone] | 1.28 | 2.05 | 1.89 | 0.967 | 2.03 | –
COc1ccc(CC(C)NCC(O)c2ccc(O)c(NC=O)c2)cc1 (stereo not given) [Formoterol Hemifumarate] | 1.29 | 0.672 | 0.886 | 1.15 | 1.94 | –
O=C1N=C(O)NC1(c1ccccc1)c1ccccc1 [Phenytoin Sodium] | 0.861 | 0.644 | 0.99 | 0.976 | 0.588 | –
CO[C@@]12[C@H](COC(N)=O)C3=C(C(=O)C(C)=C(N)C3=O)N1C[C@@H]1N[C@@H]12 [Mitomycin C] | 3.14 | 3.37 | 3.89 | 3.46 | 3.61 | –
CN1CCC[C@@H]1Cc1c[nH]c2ccc(CCS(=O)(=O)c3ccccc3)cc12 [Eletriptan HBr] | 0.938 | 0.828 | 1.17 | 0.778 | 1.33 | –
NC(=O)c1ncn([C@@H]2O[C@H](CO)[C@@H](O)[C@H]2O)c1O [Mizoribine] | 1.26 | 0.927 | 0.917 | 0.657 | 0.855 | –
Cc1cc(NC(=O)Nc2ccc(N(C)C)cc2)c2cc(F)cc(F)c2n1 | 0.716 | 1.16 | 0.943 | – | 0.985 | 0.704
COc1ccc2c(c1)c(CC(=O)OCC(=O)O)c(C)n2C(=O)c1ccc(Cl)cc1 [Acemetacin] | 0.932 | 0.994 | 1.09 | 0.526 | 1.57 | –
CC(=O)c1cc2c(o1)C(=O)c1ccccc1C2=O [Napabucasin] | 2.96 | 3.97 | 3.91 | 3.62 | 5.51 | –
Oc1ncnc2[nH]ncc12 [Allopurinol] | 1.04 | 0.955 | 1.01 | 0.506 | 1.21 | –

Compound | Euclidean distance [1] | Euclidean distance [2] | Euclidean distance [3] | Euclidean distance [4] | Euclidean distance [5] | Euclidean distance [6]
N=c1ccn2c(n1)O[C@H]1[C@H](O)[C@@H](CO)O[C@H]12 [Cyclocytidine HCl] | 3.43 | 2.7 | 3.66 | – | 4.57 | 2.45
CCCCCCCCCC(=O)N[C@@H](Cc1c[nH]c2ccccc12)C(=O)N[C@H](CC(N)=O)C(=O)N[C@@H](CC(=O)O)C(=O)N[C@@H]1C(=O)NCC(=O)N[C@@H](CCCN)C(=O)N[C@@H](CC(=O)O)C(=O)N[C@H](C)C(=O)N[C@@H](CC(=O)O)C(=O)NCC(=O)N[C@H](CO)C(=O)N[C@@H]([C@H](C)CC(=O)O)C(=O)N[C@@H](CC(=O)c2ccccc2N)C(=O)O[C@@H]1C [Daptomycin] | 1.06 | 0.544 | 0.795 | 0.461 | 1.14 | –
Nc1ccc2cc3ccc(N)cc3nc2c1 [Proflavine Hemisulfate] | 4.95 | 4.91 | 5.65 | 5.57 | 5.46 | –
COc1ccc([C@@H]2Sc3ccccc3N(CCN(C)C)C(=O)[C@@H]2OC(C)=O)cc1 [Diltiazem HCl] | 0.663 | 1.04 | 0.788 | 0.773 | 0.53 | –
Nc1nc(N)c2nc(-c3ccccc3)c(N)nc2n1 [Triamterene] | 1.01 | 2.17 | 1.13 | 1.45 | 1.29 | –
COc1c2occc2cc2ccc(=O)oc12 [Methoxsalen] | 0.745 | 0.658 | 0.948 | 0.988 | 1.08 | –
Nc1ccc(S(=O)(=O)Nc2nccs2)cc1 [Sulfathiazole] | 0.815 | 0.811 | 0.62 | 0.824 | 0.818 | –
COc1ccc2cc1Oc1ccc(cc1)C[C@H]1c3cc(c(OC)cc3CCN1C)Oc1c(OC)c(OC)cc3c1[C@H](C2)N(C)CC3 [Tetrandrine] | 4.3 | 4.1 | 2.97 | 1.84 | 2.11 | –
CCOC(=O)c1ncn2c1CN(C)C(=O)c1cc(F)ccc1-2 [Flumazenil] | 1.08 | 0.73 | 1.11 | 0.383 | 0.959 | –
CCOC(=O)C1=C(C)NC(C)=C(C(=O)OC)C1c1cccc(Cl)c1Cl (stereo not given) [Felodipine] | 1.02 | 1.19 | 0.651 | 0.85 | 0.942 | –
CC(C)(C)c1ccc(C(=O)CCCN2CCC(OC(c3ccccc3)c3ccccc3)CC2)cc1 [Ebastine] | 1.64 | 1.24 | 1.83 | 0.905 | 1.22 | –
O=c1n(CCCN2CCN(c3cccc(Cl)c3)CC2)nc2ccccn12 [Trazodone] | 0.477 | 1.03 | 0.908 | 0.599 | 1.37 | –
O=C(Nc1ccc(OC(F)(F)Cl)cc1)c1cnc(N2CC[C@@H](O)C2)c(-c2cc[nH]n2)c1 [Asciminib (ABL001)] | 1.54 | 1.72 | 1.32 | 1.2 | 1.39 | –
COc1ccc(-n2nc(C(N)=O)c3c2C(=O)N(c2ccc(N4CCCCC4=O)cc2)CC3)cc1 [Apixaban] | 2.4 | 2.33 | 3.79 | 1.17 | 2.13 | –
O=c1c(O)c(-c2ccc(O)cc2O)oc2cc(O)cc(O)c12 [Morin Hydrate] | 0.826 | 0.616 | 0.68 | 0.312 | 1.06 | –
N[C@H]1C(O)O[C@H](CO)[C@@H](O)[C@@H]1O (stereo not given in full) [Glucosamine] | 0.508 | 0.407 | 0.896 | 1.07 | 1.28 | –
CC(=O)[C@H]1CC[C@H]2[C@@H]3CCC4=CC(=O)CC[C@]4(C)[C@H]3CC[C@]12C [Progesterone] | 0.734 | 0.774 | 0.883 | 0.863 | 0.832 | –
CC12CCC(CC1)C(C)(C)O2 [Eucalyptol] | 0.884 | 0.614 | 0.855 | 0.869 | 0.746 | –
Clc1ccc(COC(Cn2ccnc2)c2ccc(Cl)cc2Cl)c(Cl)c1 (stereo not given) [Miconazole Nitrate] | 1.25 | 1.35 | 0.864 | 0.872 | 0.979 | –
CC(C)C(=O)Nc1ccc([N+](=O)[O-])c(C(F)(F)F)c1 [Flutamide] | 0.873 | 0.771 | 1.09 | 0.723 | 1.99 | –
O=C(C1CCCCC1)N1CC(=O)N2CCc3ccccc3C2C1 (stereo not given) [Praziquantel] | 0.868 | 0.773 | 0.97 | 0.33 | 1.36 | –
COCCCOc1cc(C[C@@H](C[C@H](N)[C@@H](O)C[C@H](C(=O)NCC(C)(C)C(N)=O)C(C)C)C(C)C)ccc1OC [Aliskiren Hemifumarate] | 0.778 | 0.371 | 0.622 | 0.506 | 0.752 | –
Cc1ncc([N+](=O)[O-])n1CC(C)O (stereo not given) [Secnidazole] | 1.02 | 0.496 | 0.982 | 1.12 | 0.655 | –
CCC1(c2ccccc2)C(=O)NCNC1=O [Primidone] | 1.2 | 0.708 | 1.19 | 0.442 | 2.2 | –
CC(C)[C@H]1C(=O)N[C@@H](CCCN=C(N)N)C(=O)NCC(=O)N[C@@H](CC(=O)O)C(=O)N[C@H](Cc2ccccc2)C(=O)N1C | 4.91 | 2.03 | 1.25 | 4.74 | 2.44 | –
C[C@H](CCC(=O)O)[C@H]1CC[C@H]2[C@@H]3[C@@H](O)C[C@@H]4C[C@H](O)CC[C@]4(C)[C@H]3CC[C@]12C [Ursodiol] | 1.16 | 0.853 | 1.04 | 0.517 | 0.943 | –
